Screening data (PubChem BioAssay)
Only some compounds are listed: those with a hit (about 0.92% of all), similar ones and a draw of the others.
BLM inh: Bloom syndrome helicase (human) inhibition. P54132. recombinant BLM DNA unwinding, fluorescence dequenching. Potency, µM (series often up to 56.1 µM), without a hit: at the highest dose activity change, negative = inhibition, most hits filed as inhibitors. 350,000 tested, 0.2% active;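 note: plate controls were vehicle for no effect and no enzyme for full effect; nearly all actives have a fitted effect of over 35% in size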
TDP1 block: inhibitors of human tyrosyl-DNA phosphodiesterase TDP1; Potency, µM (highest dose often 130 µM), inactives show at the highest dose activity change, negative = inhibition, usual class: inhibitors; recombinant TDP1, AlphaScreen DNA substrate cleavage; 350,000 tested, 0.28% active; Q9NUW8; note: nearly all actives have a fitted effect of over 40% in size
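E. coli-derived human Tdp1, 1 nM final. Cpd preinc 15 min RT; substrate 15 nM final, 5 min RT; AS bead mix 10 ug/ml final, 10 min RT. Signal loss = tyrosine-FITC cleavage. No-enzyme wells = max signal.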
APE1 inh-1: blocks human APE1 abasic DNA cleavage; 350,000 tested, 0.35% active; recombinant APE1, TAMRA/BHQ-2 abasic DNA cleavage fluorescence; Potency, µM (highest dose often 65.8 µM), for the others: top-dose activity change, negative = inhibition, hits mostly inhibitors;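 note: plate controls were vehicle for no effect and reference inhibitor for full effect; nearly all actives have a fitted effect of over 55% in size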
Target sequence (P27695 whole entry, looked up): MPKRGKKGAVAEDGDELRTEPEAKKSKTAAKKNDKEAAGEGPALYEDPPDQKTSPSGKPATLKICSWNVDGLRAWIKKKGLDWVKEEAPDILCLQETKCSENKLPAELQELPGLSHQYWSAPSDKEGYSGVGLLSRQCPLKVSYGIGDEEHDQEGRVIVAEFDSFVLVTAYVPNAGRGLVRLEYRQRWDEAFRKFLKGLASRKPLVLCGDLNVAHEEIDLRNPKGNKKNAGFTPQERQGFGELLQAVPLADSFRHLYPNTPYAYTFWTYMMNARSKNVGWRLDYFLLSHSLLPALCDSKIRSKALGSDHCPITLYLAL
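0.75 nM APE1 + cpd, 15 min RT; start w/ 50 nM TAMRA/BHQ-2 THF-abasic dsDNA; kinetic fluor 525/598 nm ×3 reads @60 s; Δ(read3−read1); normalized to DMSO and NSC13755 control wells.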
FEN1 inhibitor: blocks human flap endonuclease 1. Recombinant FEN1 flap cleavage, fluorescence, 15 min. Potency, µM (titrated, usually from 114 µM), for the others: top-dose activity change, negative = inhibition, most hits filed as inhibitors. AID 588795. P39748. 390,000 tested, 0.35% active; note: nearly all actives have a fitted effect of over 65% in size
Target sequence (P39748 whole entry, looked up): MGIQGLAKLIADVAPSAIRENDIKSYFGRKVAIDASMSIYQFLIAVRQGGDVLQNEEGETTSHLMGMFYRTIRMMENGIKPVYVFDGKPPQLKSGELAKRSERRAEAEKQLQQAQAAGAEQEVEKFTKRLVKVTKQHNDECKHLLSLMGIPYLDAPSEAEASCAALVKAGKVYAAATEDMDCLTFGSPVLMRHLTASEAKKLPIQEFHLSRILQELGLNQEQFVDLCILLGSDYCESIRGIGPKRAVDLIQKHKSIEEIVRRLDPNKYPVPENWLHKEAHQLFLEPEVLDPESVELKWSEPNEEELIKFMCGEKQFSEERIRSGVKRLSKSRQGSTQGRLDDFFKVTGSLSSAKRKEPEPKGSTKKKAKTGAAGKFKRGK
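FEN1 at 10 nM preincubated with compounds 15 min at room temperature, then flap DNA substrate added at 50 nM final. Signal read at 0 and 15 min; concentration-response fitted with four-parameter Hill equation.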
RECQ1 helicase: RECQ1 (human) helicase inhibition; P46063; 240,000 tested, 0.54% active; Potency, µM (titrated, usually from 57.3 µM), without a hit: top-dose activity, negative = inhibition, most hits filed as inhibitors; RECQ1 DNA unwinding, red fluorescence kinetic read;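 note: plate controls were vehicle for no effect and no enzyme for full effect; nearly all actives have a fitted effect of over 30% in size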
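RECQ1T1 50 nM; forked duplex (20 bp + 30-nt ss tails) 200 nM, ATP 2 mM final; pH 8.0, 2 mM MgCl2, 2.5 ug/ml poly(dI-dC); 15 min compound preincubation; discontinuous kinetic read over 2 h at RT.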
DNA dye displace: DNA dye displacement counter-screen activity. shares compounds with APE1 inh-1. DNA fluorescent dye displacement counterscreen, fluorescence. Potency, µM (titrated, usually from 28.5 µM), without a hit: top-dose activity change, negative = inhibition, most hits filed as inhibitors. 480 tested, 7% active;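 note: loss of thiazole orange fluorescence as the dye is displaced from duplex DNA; 0% = ThO with dsDNA and no compound and -100% = ThO without dsDNA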
Endo IV inh: counter-screen for APE1 inhibitors: inhibitors of E. coli endonuclease IV | shares compounds with APE1 inh-1 | E. coli Endo IV, fluorogenic AP-site DNA cleavage | Potency, µM (series often up to 27.1 µM), for the others: top-dose activity change, negative = inhibition, hits mostly inhibitors | 560 tested, 4% active | AID 2565;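 note: plate controls were uninhibited enzyme wells for no effect and no enzyme buffer wells for full effect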
APE1 inh-2: APE1 (human) endonuclease inhibition, confirmation; 750 tested, 44% active; purified APE1, fluorogenic abasic-site DNA cleavage; Potency, µM (top dose mostly 57.1 µM), without a hit: at the highest dose activity change, negative = inhibition, actives largely listed as inhibitors; shares compounds with APE1 inh-1; AID 2572; note: nearly all actives have a fitted effect of over 30% in size
APE1 FP: compounds that displace a DNA probe from human APE1. shares compounds with APE1 inh-1. APE1 binding to TAMRA-labelled double-stranded DNA, fluorescence polarization displacement. Potency, µM (highest dose often 28.5 µM), without a hit: at the top dose activity, negative = inhibition, hits mostly inhibitors. 480 tested, 7% active
An asterisk follows results filed as active; [ ] = remark or other dose. Calls come from the whole dose curve; as a rule, active = well fitted curve in the direction sought with a large enough effect; inconclusive = small, poorly fitted or top-dose-only effect, or another doubt; inactive = no such curve, though single readings can be large; an effect the other way counts as inactive or inconclusive. Unless noted, % is set by controls: 0 for no effect and ±100 for the full control effect; potency is the fitted concentration of half-maximal effect.

How did CCn1c2c(c(=O)n3ncc(C(=O)Nc4ccc(C(=O)OC)cc4)c13)CN(Cc1ccc(OC)cc1)CC2 do in these assays?
BLM inh: -8%; TDP1 block: 1%; FEN1 inhibitor: -3%

What do the screens show for `Cc1cc2c(c(=O)o1)[C@H](O)[C@H]1O[C@@H]1C2=O`?
BLM inh: -4%[12.4 µM]; TDP1 block: inconclusive; APE1 inh-1: 8%[12.4 µM]; RECQ1 helicase: inactive[11.5 µM]

How did C/C(=N\Nc1nc2ccccc2[nH]1)c1ccc(N2CCOCC2)cc1 do in these assays?
BLM inh: -12%; TDP1 block: 10%; APE1 inh-1: 2%; FEN1 inhibitor: 0%; RECQ1 helicase: -12%

How did O=C(CSc1ccc([N+](=O)[O-])cn1)Nc1ccc2[nH]c(=O)[nH]c2c1 do in these assays?
BLM inh: -9%; TDP1 block: 0%; APE1 inh-1: 7%; FEN1 inhibitor: -9%

How did O=C1CNC(=O)/C1=C/c1ccc(O)cc1 do in these assays?
BLM inh: 1%; TDP1 block: -2%; APE1 inh-1: 0.89µM*; FEN1 inhibitor: -1%; RECQ1 helicase: 1%; DNA dye displace: 1%; Endo IV inh: -1%; APE1 inh-2: inconclusive; APE1 FP: 11%

Results for O=C(Cn1ncn2nc(-c3cccs3)cc2c1=O)NCc1ccccc1Cl ?
BLM inh: -1%; TDP1 block: 6%; FEN1 inhibitor: 15%

Results for N#Cc1cc2nc(O)c(O)nc2cc1[N+](=O)[O-] ?
BLM inh: 1%; TDP1 block: 7%[56.1 µM]; APE1 inh-1: inconclusive; FEN1 inhibitor: -1%; RECQ1 helicase: 2%; Endo IV inh: -10%[57.1 µM]; APE1 inh-2: -82%

What do the screens show for `CC(=O)/C=C/c1ccccc1Oc1c(F)c(F)nc(F)c1F`?
BLM inh: -6%; APE1 inh-1: -7%; FEN1 inhibitor: -23%

How did COc1ccccc1N1CCN(C(=O)c2cc3c(=O)n(Cc4cccnc4)ccc3nc2C)CC1 do in these assays?
BLM inh: 1%; TDP1 block: 6%; FEN1 inhibitor: 2%

Results for O=C(COC(=O)c1cccnc1Cl)NCc1ccco1 ?
BLM inh: -8%; TDP1 block: 40µM*; APE1 inh-1: inconclusive; FEN1 inhibitor: 0%; RECQ1 helicase: inactive; APE1 inh-2: inconclusive

What do the screens show for `COc1cccc(Cn2c(=O)c(-c3cccs3)nc3cnc(N4CCNCC4)nc32)c1`?
BLM inh: -6%; APE1 inh-1: 2%; RECQ1 helicase: inactive

Results for O=C(O)CCCN1C(=O)/C(=C\c2ccco2)SC1=S ?
BLM inh: 59%; TDP1 block: 22µM*; APE1 inh-1: 20µM*; FEN1 inhibitor: 32µM*; RECQ1 helicase: inconclusive; DNA dye displace: -4%; Endo IV inh: 69%; APE1 inh-2: inconclusive; APE1 FP: -1%

What do the screens show for `N#CC(C#N)=Cc1cccn1-c1ccc(C(=O)O)cc1`?
BLM inh: -5%; TDP1 block: 3.2µM*; APE1 inh-1: 13µM*; FEN1 inhibitor: -17%; RECQ1 helicase: 25µM*; DNA dye displace: 5%; Endo IV inh: 8%; APE1 inh-2: 35µM*; APE1 FP: -17%

What do the screens show for `Cc1cc(/C=N/NC(=O)c2cccc(N(C)C)c2)c(C)n1-c1cc(C(=O)O)cc(C(=O)O)c1`?
BLM inh: 4%; APE1 inh-1: 28µM*; FEN1 inhibitor: inconclusive; RECQ1 helicase: inactive; DNA dye displace: -8%; Endo IV inh: 8%; APE1 inh-2: inconclusive; APE1 FP: -5%

How did COc1ccc(OCC(=O)OCCN2C(=O)c3ccccc3C2=O)cc1 do in these assays?
BLM inh: -21%; APE1 inh-1: inconclusive; FEN1 inhibitor: -4%; RECQ1 helicase: -10%; DNA dye displace: -9%; Endo IV inh: 4%; APE1 inh-2: inconclusive; APE1 FP: 8%

How did COc1c(C)c2c(c(O)c1CC=C(C)CCC(=O)OCCN1CCOCC1)C(=O)OC2 do in these assays?
BLM inh: -14%; TDP1 block: 8%; RECQ1 helicase: -5%

Results for COc1c(O)cc2c(c1O)C(=O)CC(c1ccccc1)O2 (configuration not stated) ?
BLM inh: -3%; TDP1 block: 1%; APE1 inh-1: 25µM*; RECQ1 helicase: -10%; DNA dye displace: -3%; Endo IV inh: 2%; APE1 inh-2: -11%[24.4 µM]; APE1 FP: 0%

Results for CN(C)CCNC(=O)c1ccccc1 ?
BLM inh: 2%; TDP1 block: 0%; APE1 inh-1: 14%; FEN1 inhibitor: 44%; RECQ1 helicase: -2%

How did COc1ccc(C2Nc3ccccc3C(=O)N2CCc2ccc(Cl)cc2Cl)cc1COc1ccc(NC(C)=O)cc1 (configuration not stated) do in these assays?
TDP1 block: 1%
